# Screens from PubChem.
# This is a sample that favours compounds with a hit; in the whole collection about 9.3% have one here.
# SMN2 splice enh – enhancers of SMN2 splice variant expression. Potency, µM (doses to about 46.1 µM), usual class: activators. HEK293 SMN2-luciferase splicing reporter, luminescence, 30-36 h. 210,000 tested, 2.8% active; also: nearly all actives have a fitted effect of over 55% in size
#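 HEK293 cells carry an SMN2 minigene-luciferase reporter in which exon 7 inclusion puts luciferase in frame. Cells were seeded at 2000 cells/well, attached for 10-12 hours, then exposed to compounds for 30-36 hours at 37C before ONE-Glo luminescence.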
# FLuc counter – firefly luciferase modulation, counter-screen for miR-21 project; purified FLuc, Km substrates, luminescence inhibition; 360,000 tested, 6.9% active; Potency, µM (series often up to 57.5 µM), actives largely listed as inhibitors; AID 588342; also: nearly all actives have a fitted effect of over 55% in size
# Target sequence (P08659 whole entry, looked up): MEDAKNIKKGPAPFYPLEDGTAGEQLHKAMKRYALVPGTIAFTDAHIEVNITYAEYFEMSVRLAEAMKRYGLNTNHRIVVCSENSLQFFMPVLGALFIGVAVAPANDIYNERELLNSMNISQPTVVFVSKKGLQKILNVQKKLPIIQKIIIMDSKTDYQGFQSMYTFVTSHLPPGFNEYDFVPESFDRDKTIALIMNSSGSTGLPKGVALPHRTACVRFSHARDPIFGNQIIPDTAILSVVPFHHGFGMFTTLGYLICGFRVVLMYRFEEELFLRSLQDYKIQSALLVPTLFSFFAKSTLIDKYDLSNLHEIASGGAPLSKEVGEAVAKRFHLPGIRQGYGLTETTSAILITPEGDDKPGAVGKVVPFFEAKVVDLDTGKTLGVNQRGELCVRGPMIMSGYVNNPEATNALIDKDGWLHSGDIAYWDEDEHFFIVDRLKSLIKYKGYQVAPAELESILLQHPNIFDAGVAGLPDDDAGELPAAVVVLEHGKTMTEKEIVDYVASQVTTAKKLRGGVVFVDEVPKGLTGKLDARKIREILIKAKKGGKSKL
#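 Biochemical qHTS of compounds, final roughly 60 µM downward over six points, against 10 nM purified firefly luciferase using Km concentrations of substrates (10 uM D-luciferin, 10 uM ATP) in Tris acetate pH 7.5 buffer; luminescence output.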
# ELG1 repair inh – ELG1-dependent DNA repair inhibition; AID 504467; HEK293T ELG1-luciferase reporter, luminescence, 16 h; DNA damage induced by 5-fluorouridine; 330,000 tested, 2.3% active; Potency, µM (highest dose often 46.1 µM), most hits filed as inhibitors; also: nearly all actives have a fitted effect of over 55% in size
#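 5-Fluorouridine DNA damage + compound/DMSO, 2,000 cells/well, 16 h, 37 °C/5% CO2. ONE-Glo, 30 min RT, luminescence. Readout = decrease in reporter signal.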
# ELG1 genotoxic – genotoxicity induction in ELG1-luciferase HEK293T cells | AID 504466 | 330,000 tested, 1.3% active | Potency, µM (series often up to 46 µM), most hits filed as activators | HEK293T ELG1-luciferase reporter, luminescence, 16 h; also: nearly all actives have a fitted effect of over 60% in size
#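 DMSO vehicle served as control against compound-treated ELG1-luciferase HEK293T cells; exposure lasted 16 hr at 37 °C and 5% CO2, followed by ONE-Glo luminescence detection after 30 min.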
# Rab9 prom act – activators of Rab9 promoter; AID 485297; Potency, µM (highest dose often 9.22 µM), hits mostly activators; Huh7 Rab9 promoter-luciferase reporter, luminescence, 24 h; 320,000 tested, 2.8% active; also: nearly all actives have a fitted effect of over 60% in size
#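 Steps: seed 1500 Huh7 Rab9-luc cells per well, rest 2 h at 37 °C; add compound in DMSO; incubate 24 h; add luciferase reagent, 10 min ambient; read luminescence.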
# NPC1 prom act – activates the NPC1 promoter. 320,000 tested, 2.4% active. Huh7 NPC1 promoter luciferase reporter, 24 h. Potency, µM (titrated, usually from 9.22 µM), usual class: activators. AID 485313; also: nearly all actives have a fitted effect of over 60% in size
#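 Quantitative HTS used a cell-based reporter: Huh7 cells stably bearing the NPC1 promoter upstream of luciferase were treated with compounds for 24 h, and promoter activation was read as luminescence.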
# A number is an active result; – = inactive; ? = inconclusive; · = not tested or not shown. Calls follow the shape of the dose curve; as a rule, active = well fitted curve in the direction sought with a large enough effect; inconclusive = small, poorly fitted or top-dose-only effect, or another doubt; inactive = no such curve, though single readings can be large; an effect the other way counts as inactive or inconclusive.
SMILES,SMN2 splice enh,FLuc counter,ELG1 repair inh,ELG1 genotoxic,Rab9 prom act,NPC1 prom act
COc1ccc(-n2ncc3c(N4CCC(C(N)=O)CC4)ncnc32)cc1,–,15µM,–,–,2.8µM,3.5µM
Cc1csc(N/N=C/c2c(F)cccc2Cl)n1,·,13.5µM,?,?,–,–
Cc1cccn2c(=O)c(/C=C(\C#N)C(=O)NCc3ccco3)c(N3CCCCC3)nc12,–,–,18µM,–,–,–
C=CC(C1=CC(=O)C=CC1=O)c1ccccc1 (stereo not given),–,·,·,·,·,·
O=C1c2ccccc2C(=O)N1CCc1c[nH]c2ccccc12,·,6.7µM,?,?,3.5µM,?
Cc1cc(C)c(-c2csc(NC(=O)C3=COCCO3)n2)c(C)c1,·,–,–,?,–,–
COc1ccc(C2CC2C(=O)c2ccccn2)cc1 (stereo not given),–,16.9µM,?,–,?,?
CCOC(=O)C1CCN(Cc2cnc(Oc3ccc(Cl)cc3C)s2)CC1,–,–,–,–,–,–
CCCOc1ccc(-c2c(C(=O)N/N=C/c3ccc(OCC)cc3)nnn2-c2nonc2N)cc1,–,–,?,–,–,–
COc1ccc(CNC(=O)Cn2nc(C)c3c(C)n(-c4ccc(C)cc4)nc3c2=O)cc1OC,·,–,21µM,–,–,–
CCOC(=O)c1scc(-c2ccccc2)c1S(=O)(=O)Nc1ccccc1OC,·,–,·,·,·,·
COCCn1c(C(F)(F)F)ccc(NC(=O)c2ccccc2)c1=O,·,7.6µM,?,7.3µM,1.3µM,1.4µM
CCN1/C(=C/C(C)=C/c2sc3ccccc3[n+]2CC)Sc2ccccc21,–,?,1.8µM,–,–,–
COc1cccc(CN(C)Cc2c(O)ccc3ccccc23)c1,·,11µM,–,–,–,–
Cc1ccc(C(=O)COc2ccccc2-c2ccccc2)cc1,–,–,–,–,–,–
Cc1ccc(NC(=O)CS(=O)CC(=O)N(c2ccc(C)cc2)C(C)C(=O)NC2CCCCC2)cc1 (stereo not given),–,–,–,–,–,–
C=CCn1c(=O)/c(=C/c2ccc(F)cc2)s/c1=C(\C#N)c1nnc2n1CCCCC2,·,–,?,–,–,–
O=C(CN1C(=O)c2ccccc2C1=O)NCc1ccccn1,–,–,–,–,–,–
COc1ccc(/C=N/Nc2ncnc3scc(-c4ccccc4)c23)cc1OC,–,?,18µM,–,–,–
CCOC(=O)C1CCN(C(=O)c2cc3c(s2)-c2ccccc2OC3)CC1,·,?,?,?,?,–
COc1ccc2cc3cc(C(=O)N4CCN(c5ccccn5)CC4)oc3nc2c1,·,19µM,–,–,–,–
Cc1noc(C)c1CSc1nc2ccccc2s1,–,?,?,?,–,–
O=C(Cn1cnc2c(nnn2Cc2ccccc2)c1=O)c1ccc(Cl)cc1,–,–,–,–,–,–
COc1ccc(CN(C)Cc2nc(Cc3cccc(F)c3)no2)c2cccnc12,·,–,?,–,–,–
COc1cccc(-c2nc(NC(C)C)c3ccccc3n2)c1O,–,–,5.2µM,–,–,–
SMILES,SMN2 splice enh,FLuc counter,ELG1 repair inh,ELG1 genotoxic,Rab9 prom act,NPC1 prom act
C(=N\Nc1nc2ccccc2[nH]1)/c1cccc2cccnc12,·,0.43µM,?,?,–,–
CCOC(=O)C(=O)Cc1nc2ccccc2s1,·,19µM,–,–,–,–
COc1cccc(NC(=O)CSc2nnc(Cc3cccn3C)n2-c2ccc(F)cc2)c1,–,–,–,–,–,–
CC(C)C(=O)Nc1cccc(C(=O)Nc2ccc(S(=O)(=O)N3CCOCC3)cc2)c1,·,–,?,–,–,–
COc1cc2nc(Nc3ccc(C)c(Cl)c3)nc(N)c2cc1OC,·,21µM,?,–,–,–
O=C(Nc1ccc(Oc2ccccc2)cc1)c1ccc(Cn2c(=O)[nH]c3ccsc3c2=O)cc1,–,–,–,–,–,–
